# Records with an inconclusive call do not appear. Unmarked numbers belong to inactive results. Active and inactive are the calls of the source. The call rests on the fitted dose curve; in most records, active means well fitted cell-killing curve with a large enough effect in the repeat runs (not every such curve was filed as active); inconclusive means weak or mixed curves, or effect the other way; inactive means no such curve, though single readings can be large or run the other way.
# Assay: qHTS assay to identify small molecule antagonists of the estrogen related receptor signaling pathway with the pleiotropic PPARgamma coactivator (PGC) from Tox21 10K library - cell viability counter screen (AID 1224840); further: nearly all actives have a fitted effect of over 40% in size
# Settings: PGC/ERR reporter cells viability, CellTiter-Fluor, 17.5 h; series mostly up to 92.4 µM
# Source text: National Center for Advancing Translational Sciences [NCATS]
# NIH Chemical Genomics Center [NCGC]
# U.S. Environmental Protection Agency [EPA]
# National Institutes of Environmental Health Sciences [NIEHS]
# National Toxicology Program [NTP]
# U.S. Food and Drug Administration [FDA]
# Estrogen related receptors (ERRs), the first orphan nuclear receptors discovered, play an important role in the control of cellular energy metabolism. ERRs are required for high-energy production in response to the environmental challenges. The pleiotropic PPARgamma coactivator (PGC) is a major partner of ERR and a key regulator in energy homeostasis. Together they have been implicated in the etiology of metabolic disorders such as Type 2 diabetes and metabolic syndrome. ERR-alpha was also identified as an adverse marker for breast cancer progression; ERR-alpha-positive tumors have a poor prognosis. To screen and to identify environmental compounds that perturb the ERR and PGC/ERR signaling pathways could provide valuable information for potential therapeutic or preventive measures in the treatment of metabolic disease. To differentiate true PGC/ERR antagonists or agonist from cytotoxic substances, the assay is multiplexed with cell viability assay.
# Tox21 Assay Protocol Summary:
# The PGC/ERR cells were dispensed at 2,000 cells/5 ul/well in 1536-well white plates using a Multidrop dispenser. After the assay plates were incubated at a 37 C/5% CO2 incubator for 6 hours, 23 nL of compounds dissolved in DMSO, positive and negative controls or DMSO only was transferred to the assay plate by a pin tool. The plates were incubated at 37 C for 17.5 hours. 1 ul/well of CellTiter-Fluor reagent was added into the assay plates using a Flying Reagent Dispenser. After 30-minute incubation at 37 C/5% CO2, the fluorescence intensity in the plates was measured using a ViewLux plate reader.
# On the % scale 0 is the no-effect control and ±100 the full control effect.
SMILES,outcome,"viability change, negative = cytotoxic"
C=CC(=O)OCC[N+](C)(C)C,inactive,
CC(C)(C)C(=O)NCCCC(=O)O,inactive,
CC(CN1CC(=O)NC(=O)C1)N1CC(=O)NC(=O)C1 (stereo not given),inactive,
O=C(O)COc1ccc2ccccc2c1,inactive,
CCC(=O)OCCOc1ccccc1,inactive,
CCCCCCCCCCCCCCBr,inactive,
CN(C)CCc1c[nH]c2ccc(CS(=O)(=O)N3CCCC3)cc12,inactive,
O=C(c1ccccc1)c1cccc(O)c1,inactive,
COc1cc(C(=O)NC2CCCNC2)cc(OC)c1OC (stereo not given),inactive,
COc1cc2nc(N3CCN(C(=O)C4CCCO4)CC3)nc(N)c2cc1OC (stereo not given),inactive,
NNC(=O)CCCCC(=O)NN,inactive,
CCC(C)c1nccnc1OC (stereo not given),inactive,
CCCCNCC,inactive,
C/C(=N\O)c1ccc(OCC(=O)N2CCCCC2)cc1,inactive,
CC(=O)Oc1ccc(C(C)=O)cc1,inactive,
O=S(=O)(O)c1cc(I)c(O)c2ncccc12,inactive,
CN(C)c1ccncc1,inactive,
OCCC(F)(F)C(F)(F)C(F)(F)C(F)(F)C(F)(F)C(F)(F)F,inactive,
NC[C@H]1O[C@H](O[C@H]2[C@H](O)[C@@H](O[C@H]3O[C@H](CO)[C@@H](O)[C@H](N)[C@H]3O)[C@H](N)C[C@@H]2N)[C@H](N)[C@@H](O)[C@@H]1O,,1.41% [at 19 µM]
C=CC(C)(CCC=C(C)C)OC(=O)C(C)C (stereo not given),inactive,

SMILES,outcome,"viability change, negative = cytotoxic"
CC(C)(C)C(=O)CCc1ccc(Cl)cc1,inactive,
CCc1ncc(C)[nH]1,inactive,
CC(C)C(=O)Nc1cccc(C2CN3CCSC3=N2)c1 (stereo not given),inactive,
Cc1cc2c(cc1CC(=O)c1sccc1S(=O)(=O)Nc1onc(C)c1Cl)OCO2,inactive,
CCCC(C)C(O)CC (stereo not given),inactive,
O=CN1CCCCC1,inactive,
CCCc1ccc(O)c(OC)c1,inactive,
Cc1nnc(C(=O)NC(C)(C)c2nc(C(=O)NCc3ccc(F)cc3)c(O)c(=O)n2C)o1,inactive,
Cc1ccc(O)c(C(=O)c2ccccc2)c1,inactive,
CCCCCCCC(=O)N(C)C,inactive,
C[C@@H]1NC(=O)[C@@H](N)CNC(=O)[C@H](C2CCNC(N)=N2)NC(=O)/C(=C/NC(N)=O)NC(=O)[C@H](CNC(=O)C[C@@H](N)CCCN)NC1=O (stereo not given in full),,10.7% [at 0.349 µM]
CCC(C)SSC(C)CC (stereo not given),inactive,
Nc1cc(S(=O)(=O)O)ccc1O,inactive,
C=CCOC(=O)CCCCCCCC,inactive,
CCCCCCCCCCCCCC(=O)OCC,inactive,
O=S(=O)(O)c1ccc(Cl)cc1,inactive,
C=CCCCCCCCCOC(C)=O,inactive,
CC(=O)Nc1ccc(S(=O)(=O)Nc2cc(C)on2)cc1,inactive,
CC(=O)OC1CCC(C(C)(C)C)CC1 (stereo not given),inactive,
CN(C)CCc1c[nH]c2ccc(C[C@H]3COC(=O)N3)cc12,inactive,
